# In the supplement of paper PMC11219838:
# Values without a mark were called inactive.
# Assays:
# Conditions in all cases: 60 µM; 5 days; temperature: 20 °C
# Meloidogyne hapla J2 = assay: proportion of mobile M. hapla J2 relative to DMSO control (fraction of DMSO control); higher = more viable, less nematicidal, active = 0.7 or less
# In short: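 Two biological replicates were run and averaged, each on 96-well plates in which about 25 M. hapla J2 sat in distilled water per well. Compound was pinned in to give 60 µM final and 0.6% v/v DMSO, and the sealed plates were shaken at 200 rpm and 20 °C for 5 days before 2 µL 1 M NaOH was added. Mobility was scored microscopically and divided by the mean from the plate's DMSO-only wells, of which there were eight.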
# [1] = tested on: Caenorhabditis elegans dauer (daf-2(e1370)); assay: proportion of mobile C. elegans dauer larvae relative to DMSO control (fraction of DMSO control); higher = more viable, less nematicidal, active = 0.63 or less; extreme values may be limits of the assay
# In short: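 Synchronized C. elegans daf-2(e1370) larvae were held at 25 °C for 48 h on MYOB plates with E. coli OP50 to form dauers, and about 20 dauers were added per 96-well well in liquid NGM. Compound was pinned to 60 µM final (0.6% v/v DMSO), and sealed plates were shaken at 200 rpm for 5 days at 20 °C. The proportion of mobile worms was scored under a dissection microscope relative to DMSO controls and averaged over two biological replicates.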
# Ditylenchus dipsaci = assay: proportion of mobile D. dipsaci (mixed stage) relative to DMSO control (fraction of DMSO control); higher = more viable, less nematicidal, active = 0.86 or less; extreme values may be limits of the assay
# In short: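 The worms, D. dipsaci raised on pea plants in Gamborg B-5 agar, were recovered through a filter funnel into water. Each well of a 96-well plate then held about 20 of them in distilled water plus pinned compound at 60 µM final (0.6% v/v DMSO), and the sealed plates were shaken at 200 rpm at 20 °C for 5 days. Following addition of 2 µL 1 M NaOH, mobile worms were counted by microscopy, and mobility was expressed against DMSO controls as the average of two biological replicates.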
SMILES,proportion of mobile M. hapla J2 (Meloidogyne hapla J2),proportion of mobile C. elegans dauer larvae [1],proportion of mobile D. dipsaci (Ditylenchus dipsaci)
N#Cc1ccc(CSc2nnc(-c3ccncc3)o2)cc1,0.972,1,1
O=C(CSc1nnc(-c2ccccc2)o1)Nc1ccc2ccccc2c1,1.01,1,1
O=C(CSc1nnc(-c2ccc(Cl)cc2)o1)c1ccccc1,0.772,1,1
Cc1ccc(-c2noc(-c3ccc4c(c3)OCCO4)n2)cc1,1,0.615 (active),1
COc1ccccc1-c1noc(-c2ccccc2)n1,1.04,1,1
Ic1ccc(CSc2nnc(-c3ccco3)o2)cc1,0.872,1,1
Clc1ccc(-c2nc(-c3ccncc3)no2)cc1,1.03,1,1
CCN(CC)C(=O)CSc1nnc(-c2cccc(Cl)c2)o1,0.922,1,1
Cc1nc(CSc2nnc(-c3ccccc3)o2)cs1,0.282 (active),1,1
COc1ccc(-c2noc(COc3ccccc3Cl)n2)cc1,1.04,1,1
O=C(CSc1nnc(-c2cccc(F)c2)o1)Nc1ccccc1C(=O)c1ccccc1,0.889,1,1
Brc1ccc(-c2nc(-c3ccncc3)no2)cc1,0.953,0.767,1
Cc1ccc(-c2noc(-c3ccc(Cl)cc3)n2)cc1,1.03,1,1
O=C(CSc1nnc(-c2ccc(Cl)cc2Cl)o1)c1ccc2c(c1)OCCO2,0.719,1,1
Cc1cc(OCc2nc(-c3cccnc3)no2)ccc1Cl,0.942,1,1
CCc1ccc(C(=O)Nc2ccccc2-c2nc(-c3ccncc3)no2)cc1,1,1,1
O=C(Nc1ccccc1-c1nc(-c2ccncc2)no1)c1ccccc1Cl,0.979,1,1
COc1ccc(CC(=O)Nc2ccc(-c3noc(-c4ccccc4Br)n3)cc2)cc1,1.08,1,1
Ic1ccc(CSc2nnc(-c3ccccc3)o2)cc1,0.991,1,1
Clc1ccccc1-c1nc(-c2ccc3c(c2)OCO3)no1,0.983,1,1
CC(C)(C)C(=O)Nc1ccccc1-c1nc(-c2ccncc2)no1,1,1,1
CCOc1ccccc1-c1nc(-c2ccc(NC(=O)c3ccncc3)cc2)no1,0.977,1,1
CCOc1nc(-c2ccc(C)cc2)ccc1-c1noc(-c2ccc(F)cc2)n1,0.829,1,1
COc1ccc(-c2nc(-c3ccccc3Cl)no2)cc1,0.964,1,1
Cc1ccc(SCc2nc(-c3cccc(C)c3)no2)cc1,1.01,1,1

SMILES,proportion of mobile M. hapla J2 (Meloidogyne hapla J2),proportion of mobile C. elegans dauer larvae [1],proportion of mobile D. dipsaci (Ditylenchus dipsaci)
COc1ccc(CSc2nnc(-c3ccc(Cl)cc3Cl)o2)cc1,1.01,1,1
O=C(CSc1nnc(-c2ccc(Cl)cc2)o1)Nc1ccccc1C(F)(F)F,0.752,1,1
c1cncc(-c2noc(COc3cccc4ccccc34)n2)c1,0.991,1,1
CCn1c(SCc2nc(-c3ccccc3)no2)nc2ccccc21,1.02,1,1
COC(=O)c1ccc(CSc2nnc(-c3ccncc3)o2)cc1,0.999,1,1
O=C(CSc1nnc(-c2ccccc2)o1)N1CCc2ccccc21,0.993,1,1
CCOc1nc(-c2ccc(C)cc2)ccc1-c1noc(-c2ccncc2)n1,0.901,1,1
O=C(CSc1nnc(-c2ccco2)o1)Nc1ccccc1F,0.933,1,1
Cc1ccc(-c2noc(COc3cc(C)ccc3C)n2)cc1,0.994,1,1
COc1ccc(-c2noc(-c3ccc(C)cc3Cl)n2)cc1,0.969,1,1
CC(C)c1ccc(OCc2nc(-c3ccccn3)no2)cc1,1.01,1,1
CC(=O)Nc1c(C)ccc(CNC(=O)CSc2nnc(-c3ccc(C(C)(C)C)cc3)o2)c1C,0.88,1,1
Cc1ccc(-c2nnc(SCC(=O)Nc3cc(C)c(C)cc3Br)o2)cc1,0.792,1,1
COc1ccc(-c2noc(-c3cccc(Br)c3)n2)cc1,0.987,1,1
Cc1cccc(-c2noc(-c3ccccc3Br)n2)c1,0.99,1,1
c1coc(-c2nnc(-c3ccco3)o2)c1,1.03,1,1
COc1ccc(-c2noc(COc3ccc(Cl)cc3)n2)cc1,1.04,1,1
Clc1ccc(-c2nc(-c3ccncc3)no2)c(Cl)c1,0.942,1,1
O=C(CSc1nnc(-c2ccccc2)o1)Nc1cccc(F)c1,0.853,1,1
COc1ccc(-c2noc(-c3ccc(Br)cc3)n2)cc1,1.04,1,1
CCOC(=O)c1c(NC(=O)CSc2nnc(-c3ccccc3OCC)o2)sc(C(C)=O)c1C,0.918,1,1
Cn1cc(C(=O)CSc2nnc(-c3ccccc3)o2)c2ccccc21,1.01,1,1
Cc1cc(NC(=O)CSc2nnc(-c3ccc(Cl)cc3Cl)o2)no1,0.833,1,1
Cc1ccccc1CSc1nnc(-c2ccccc2Cl)o1,0.888,1,1
Cc1ccc(CSc2nnc(-c3cccc(Br)c3)o2)c(C)c1,1.02,1,1

SMILES,proportion of mobile M. hapla J2 (Meloidogyne hapla J2),proportion of mobile C. elegans dauer larvae [1],proportion of mobile D. dipsaci (Ditylenchus dipsaci)
Cc1ccccc1CSc1nnc(-c2ccncc2)o1,0.754,1,1
CCOC(=O)c1c(NC(=O)CSc2nnc(-c3ccc(Cl)cc3)o2)sc(C(C)=O)c1C,0.809,1,1
CC(C)Oc1ccc(-c2nc(-c3cccnc3)no2)cc1,0.899,0 (active),0.675 (active)
COc1ccc(-c2noc(COc3ccccc3C)n2)cc1,1.03,1,1
COC(=O)c1ccc(Cl)c(NC(=O)CSc2nnc(-c3ccc(Cl)cc3)o2)c1,0.77,1,1
COc1nc(-c2ccccc2)ccc1-c1noc(-c2ccco2)n1,0.685 (active),1,1
Cc1ccc(OC(C)c2nc(-c3cccnc3)no2)cc1 (centres undefined),1.03,1,1
Cc1nnc(CSc2nnc(-c3ccc(Cl)cc3)o2)o1,0.926,1,1
Cc1ccc(-c2nc(-c3ccncc3)no2)c(Cl)c1,0.979,1,1
CCOc1ccccc1-c1nc(-c2ccc(Br)cc2)no1,0.916,1,1
Brc1cccc(-c2nc(-c3cccnc3)no2)c1,1.01,1,1
O=C(CSc1nnc(-c2ccccc2)o1)c1ccc(Br)cc1,0.966,1,1
O=C(CSc1nnc(-c2ccccc2Cl)o1)Nc1nccs1,0.992,1,1
Cc1ccccc1-c1noc(-c2ccccc2C(=O)NCc2ccccc2)n1,0.874,1,1
FC(F)(F)c1cccc(-c2noc(-c3cccnc3)n2)c1,0.813,1,0.914
CCOc1ccc(NC(=O)CSc2nnc(-c3ccccc3Cl)o2)cc1,0.974,1,1
CCc1ccc(OCc2nc(-c3ccccn3)no2)cc1,0.966,1,1
CCN(C(=O)CSc1nnc(-c2ccncc2)o1)c1ccccc1,0.965,1,1
COc1ccccc1-c1noc(-c2ccccc2C)n1,0.962,1,1
Fc1ccc(-c2noc(COc3ccccc3Cl)n2)cc1,1.03,1,1
O=C(CSc1nnc(-c2ccncc2)o1)Nc1ccc(Cl)cc1Cl,0.57 (active),1,1
CC(=O)Nc1cccc(-c2nnc(SCc3ccccc3)o2)c1,0.976,1,1
COc1ccccc1-c1nnc(SCC(=O)Nc2ccc(C)cc2)o1,1.03,1,0.885
